{
  "source": "the supplement of paper PMC11383364",
  "note": "± gives the standard deviation of the averaged measurements.",
  "data": [
    {"tested_on": "SUM149", "experiment": "percent difference in area under dose-response curve of relative cell number, RPMI vs HPLM; higher = drug relatively more effective in HPLM than RPMI (negative = less effective in HPLM)", "conditions": "treatment time: 72 h; dose range: 10-point, 1 nM to 20 µM; media compared: RPMI vs HPLM", "method": "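SUM149 triple-negative breast cancer cells, 500 cells/well in 384-well plates, were grown in RPMI or human plasma-like medium (HPLM) with 5% dialyzed FBS. They were pin-transferred with an anticancer plus metabolic-inhibitor library in 10-point dose series (20 µM to 1 nM). After 72 h, cells were fixed, stained with bisbenzimide and counted by Acumen plate cytometry. The AUC of relative survival vs dose was computed per medium, and the percent difference in AUC between RPMI and HPLM is reported.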", "units": {"percent difference in area under dose-response curve": "%"}, "values": [
      {"compound": "COc1cccc2c(NCc3ccccc3)nc(-n3c(N)nc4ccccc43)nc12", "percent difference in area under dose-response curve": -7.47},
      {"compound": "Nc1nc(F)nc2c1ncn2[C@@H]1O[C@H](CO)[C@@H](O)[C@@H]1O", "note": "[Fludarabine]", "percent difference in area under dose-response curve": "-2.56 ± 3.2"},
      {"compound": "O=C(O)c1ccc2cc(-c3ccc(O)c(C45CC6CC(CC(C6)C4)C5)c3)ccc2c1", "percent difference in area under dose-response curve": -15},
      {"compound": "NC(=O)CCCSc1nc(N)nc(-c2c(Cl)cc3c4c(cccc24)COC3)n1", "percent difference in area under dose-response curve": -19.2},
      {"compound": "CC(=O)O[C@H]1C(=O)[C@@]2(C)[C@H]([C@H](OC(=O)c3ccccc3)[C@]3(O)C[C@H](OC(=O)[C@H](O)[C@@H](NC(=O)c4ccccc4)c4ccccc4)C(C)=C1C3(C)C)[C@]1(OC(C)=O)CO[C@@H]1C[C@@H]2O", "note": "[Paclitaxel]", "percent difference in area under dose-response curve": -45.1},
      {"compound": "CC(=O)O[C@]1(C(C)=O)CC[C@H]2[C@@H]3C[C@H](C)C4=CC(=O)CC[C@]4(C)[C@H]3CC[C@@]21C", "note": "[Medroxyprogesterone_acetate]", "percent difference in area under dose-response curve": 0.646},
      {"compound": "Cc1cc(Nc2cc(N3CCN(C)CC3)nc(Sc3ccc(NC(=O)C4CC4)cc3)n2)n[nH]1", "percent difference in area under dose-response curve": -14.9},
      {"compound": "O=C(c1cc(Cc2n[nH]c(=O)c3ccccc23)ccc1F)N1CCN(C(=O)C2CC2)CC1", "note": "[Olaparib]", "percent difference in area under dose-response curve": "-24.4 ± 6.6"},
      {"compound": "O=C(/C=C/c1cccnc1)NCCCCC1CCN(C(=O)c2ccccc2)CC1", "percent difference in area under dose-response curve": -32.8},
      {"compound": "COc1cc2/c(=N/c3ccc(Br)cc3F)nc[nH]c2cc1OCC1CCN(C)CC1", "note": "[Vandetanib]", "percent difference in area under dose-response curve": -3.62},
      {"compound": "Oc1ccc(Nc2nc(-c3ccc(Cl)cc3)cs2)cc1", "percent difference in area under dose-response curve": 6.02},
      {"compound": "CC1(C)CCC2=C(O1)c1ccccc1C(=O)C2=O", "note": "[beta_Lapachone]", "percent difference in area under dose-response curve": 0.097},
      {"compound": "CC[C@H](CO)Nc1nc(NCc2ccccc2)c2ncn(C(C)C)c2n1", "note": "[Roscovitine]", "percent difference in area under dose-response curve": -1.29},
      {"compound": "FC(F)c1nc2ccccc2n1-c1nc(N2CCOCC2)nc(N2CCOCC2)n1", "percent difference in area under dose-response curve": 1.79},
      {"compound": "COc1ccc(-c2ccc3c(N4CCOC[C@@H]4C)nc(N4CCOC[C@@H]4C)nc3n2)cc1CO", "percent difference in area under dose-response curve": -2.88},
      {"compound": "O=C(O)C(=O)O.[NH-][C@@H]1CCCC[C@H]1[NH-].[Pt+2]", "note": "[Oxaliplatin]", "percent difference in area under dose-response curve": -2.44},
      {"compound": "Nc1nc(Nc2ccc(S(N)(=O)=O)cc2)nn1C(=O)c1c(F)cccc1F", "percent difference in area under dose-response curve": -1.01},
      {"compound": "CN(C)CCOc1ccc(/C(=C(/CCCl)c2ccccc2)c2ccccc2)cc1", "note": "[Toremifene_Citrate]", "percent difference in area under dose-response curve": 2.31},
      {"compound": "CC1=C(/C=C/C(C)=C/C=C/C(C)=C/C(=O)Nc2ccc(O)cc2)C(C)(C)CCC1", "note": "[Fenretinide]", "percent difference in area under dose-response curve": -3.15},
      {"compound": "Cc1cc(CS(=O)(=O)c2ccccc2)cc(OCc2ccc(CN3CCC[C@@H]3CO)cc2)c1", "percent difference in area under dose-response curve": 1.05},
      {"compound": "CS(=O)(=O)CCNCc1ccc(-c2ccc3ncnc(Nc4ccc(OCc5cccc(F)c5)c(Cl)c4)c3c2)o1", "note": "[Lapatinib]", "percent difference in area under dose-response curve": -5.33},
      {"compound": "CN(Cc1cnc2nc(N)nc(N)c2n1)c1ccc(C(=O)N[C@@H](CCC(=O)O)C(=O)O)cc1", "note": "[Abitrexate]", "percent difference in area under dose-response curve": -8.44},
      {"compound": "CN(CC(=O)N(Cc1ccc(C2CCCCC2)cc1)c1ccc(C(=O)O)cc1)S(=O)(=O)c1c(F)c(F)c(F)c(F)c1F", "percent difference in area under dose-response curve": 3.06},
      {"compound": "COc1cc2c(cc1O)CC[C@@H]1[C@@H]2CC[C@]2(C)[C@@H](O)CC[C@@H]12", "note": "[2_Methoxyestradiol]", "percent difference in area under dose-response curve": 6.52},
      {"compound": "Cc1nc2c(-c3cnc(N)nc3)nc(N3CCOCC3)nc2n1C(C)C", "percent difference in area under dose-response curve": -7.54},
      {"compound": "N#Cc1c(NC(=O)c2cccc3ccccc23)sc2c1CCCC2", "note": "[JNK_Inhibitor_IX]", "percent difference in area under dose-response curve": -13.1},
      {"compound": "COc1cc([C@@H]2c3cc4c(cc3[C@@H](O[C@@H]3O[C@@H]5CO[C@@H](C)O[C@H]5[C@H](O)[C@H]3O)[C@H]3COC(=O)[C@H]23)OCO4)cc(OC)c1O", "note": "[Etoposide]", "percent difference in area under dose-response curve": -22.4},
      {"compound": "O=C(CCCCCCCn1cc(-c2cccnc2)nn1)Nc1ccccc1-c1ccccc1", "percent difference in area under dose-response curve": 0.587},
      {"compound": "COc1cc2c(cc1O)CC[C@@H]1[C@@H]2CC[C@]2(C)[C@@H](O)CC[C@@H]12", "note": "[2Methoxyestradiol]", "percent difference in area under dose-response curve": -12},
      {"compound": "CCCCCCCC/C=C\\CCCCCCCC(=O)NCCO", "note": "[Oleylethanolamide]", "percent difference in area under dose-response curve": 2.18},
      {"compound": "O=c1cc(N2CCOCC2)oc2c(-c3cccc4c3sc3ccccc34)cccc12", "percent difference in area under dose-response curve": -2.53},
      {"compound": "Cc1cc([N+](=O)[O-])ccc1NS(=O)(=O)c1cc(Cl)ccc1Cl", "percent difference in area under dose-response curve": 11.9},
      {"compound": "CC(=O)Nc1nc(C)c(-c2ccc(Cl)c(S(=O)(=O)NCCO)c2)s1", "percent difference in area under dose-response curve": -8.79},
      {"compound": "CCOc1cc2ncc(C#N)c(Nc3ccc(F)c(Cl)c3)c2cc1NC(=O)/C=C/CN(C)C", "note": "[Pelitinib]", "percent difference in area under dose-response curve": 4.27},
      {"compound": "C[C@H]1O[C@@H](O[C@H]2[C@@H](O)C[C@H](O[C@H]3[C@@H](O)C[C@H](O[C@H]4CC[C@@]5(C)[C@H](CC[C@@H]6[C@@H]5CC[C@]5(C)[C@@H](C7=CC(=O)OC7)CC[C@]65O)C4)O[C@@H]3C)O[C@@H]2C)C[C@H](O)[C@@H]1O", "note": "[Digitoxin]", "percent difference in area under dose-response curve": -8.01},
      {"compound": "Nc1ccc(C(=O)Nc2cccc(-c3nc(N4CCOCC4)c4oc5ncccc5c4n3)c2)cn1", "percent difference in area under dose-response curve": 7.67},
      {"compound": "Nc1ncn([C@H]2C[C@H](O)[C@@H](CO)O2)c(=O)n1", "note": "[Decitabine]", "percent difference in area under dose-response curve": -25.4},
      {"compound": "COc1cc2nccc(Oc3ccc(NC(=O)C4(C(=O)Nc5ccc(F)cc5)CC4)cc3)c2cc1OC", "note": "[Cabozantinib_malate]", "percent difference in area under dose-response curve": 13.2},
      {"compound": "C=CCN(C)CCCCCCOc1ccc(C(=O)c2ccc(Br)cc2)c(F)c1", "percent difference in area under dose-response curve": -0.097},
      {"compound": "CCNC(=O)c1noc(-c2cc(C(C)C)c(O)cc2O)c1-c1ccc(CN2CCOCC2)cc1", "percent difference in area under dose-response curve": -30}
    ]}
  ]
}
